Measurements: PubChem BioAssay (Tox21)
“And” between values parts separate entries of the source, which are not always exact repeats. Identical values can stand only once. Records with an inconclusive call do not appear. A call without a number means that no potency is given here. A structure can be active in one record and inactive in another. The source made the active and inactive calls. Unless noted, the call rests on the fitted dose curve; in most records, active means well fitted curve in the direction sought with a large enough effect in the repeat runs; inconclusive means weak or mixed curves; inactive means no such curve, though single readings can be large; an effect the other way counts as inactive or inconclusive.

Key:
[1] = qHTS assay to identify small molecule agonists of the NFkB signaling pathway (AID 1159509; active means well fitted curve in the direction sought with a large enough effect in the signal ratio in the repeat runs, not every such curve was filed as active; the % refers to the signal ratio; further: series mostly up to about 61 µM)
Method in brief: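 ME-180 NFkB-bla, 2,000 cells/well, overnight plating; cpd pinned in DMSO, 5 h 37 C; B/G FRET substrate 1.5 h RT; ex 405, em 460/530 nm.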

[2] = qHTS assay to identify small molecule agonists of the NFkB signaling pathway - cell viability counter screen (AID 1159515; calls by dose curve; further: series mostly up to about 61 µM; nearly all actives have a fitted effect of over 55% in size)
Method in brief: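 Multiplexed viability readout: after the 5 hr compound exposure and 1.5 hr FRET substrate step, CellTiter-Glo reagent went into the same NFkB-bla ME-180 wells; ATP luminescence was measured after 30 min at room temperature.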

[3] = qHTS assay to identify small molecule agonists of the endoplasmic reticulum stress response signaling pathway (AID 1159516; active means well fitted activation curve with a large enough effect in the signal ratio in the repeat runs, not every such curve was filed as active; the % refers to the signal ratio)
Method in brief: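 Tox21 10K library screened in quantitative HTS format on ESRE-bla HeLa cells, a beta-lactamase reporter under ER stress response element control; 5 hr treatment, FRET read.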

[4] = qHTS assay to identify small molecule agonists of the endoplasmic reticulum stress response signaling pathway - cell viability counter screen (AID 1159517; calls by dose curve; further: nearly all actives have a fitted effect of over 50% in size; further: potency means the concentration at half of the fitted maximal effect)
Method in brief: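 ESRE-bla HeLa cells, 1,500 per well, seeded overnight then treated with compounds for 5 hr at 37 C. After the beta-lactamase read, viability in the same wells is measured by CellTiter-Glo luminescence after 30 min at room temperature.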

[5] = qHTS assay to identify small molecule antagonists of the retinoid-related orphan receptor gamma (ROR-gamma) signaling pathway - cell viability counter screen (AID 1159520); further: nearly all actives have a fitted effect of over 50% in size
Method in brief: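 Tet-on ROR gamma CHO cells were given compounds for 2 hr, then doxycycline hyclate at 1 uM final, and incubated 16 hr at 37 C. Viability was measured as ATP content by CellTiter-Glo luminescence.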

[6] = qHTS assay to identify small molecule agonists of the AP-1 signaling pathway - cell viability counter screen (AID 1159525; calls by dose curve; further: nearly all actives have a fitted effect of over 55% in size)
Method in brief: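 AP-1-bla ME-180 cells in Opti-MEM with 0.5% dialyzed FBS, compound exposure 5 h at 37 C in 15-point titration. Viability read in the same wells as ATP content by CellTiter-Glo luminescence, normalised to tetra-n-octylammonium bromide and DMSO controls.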

[7] = qHTS assay to identify small molecule agonists of the AP-1 signaling pathway (AID 1159526; calls by dose curve)
[8] = biological target: Retinoic acid receptor RXR-alpha (Homo sapiens) (UniProt P19793); test: qHTS assay to identify small molecule agonists of the RXR signaling pathway (AID 1159527; calls by dose curve; further: nearly all actives have a fitted effect of over 35% in size; further: potency means the concentration at half of the fitted maximal effect)
Sequence of Retinoic acid receptor RXR-alpha (Homo sapiens) (P19793 whole entry, looked up): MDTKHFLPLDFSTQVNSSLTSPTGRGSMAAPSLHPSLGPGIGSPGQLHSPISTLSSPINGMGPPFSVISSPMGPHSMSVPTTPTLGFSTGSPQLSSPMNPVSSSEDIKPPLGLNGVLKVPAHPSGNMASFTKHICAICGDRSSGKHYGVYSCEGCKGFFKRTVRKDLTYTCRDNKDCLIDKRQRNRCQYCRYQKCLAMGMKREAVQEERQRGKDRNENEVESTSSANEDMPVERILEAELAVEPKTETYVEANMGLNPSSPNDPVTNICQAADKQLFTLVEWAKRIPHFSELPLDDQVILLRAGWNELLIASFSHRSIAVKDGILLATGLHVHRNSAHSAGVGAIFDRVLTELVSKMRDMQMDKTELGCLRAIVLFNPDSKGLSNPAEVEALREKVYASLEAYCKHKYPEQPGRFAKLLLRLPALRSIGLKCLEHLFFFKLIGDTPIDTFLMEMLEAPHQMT
Method in brief: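 Compounds in DMSO were added to RXR-alpha-UAS-bla HEK 293T cells kept in 2% charcoal-stripped serum, and incubated 16 hr at 37 C with 5% CO2. Reporter signal came from a 2 hr B/G FRET substrate step.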

[9] = qHTS assay to identify small molecule agonists of the RXR signaling pathway - cell viability counter screen (AID 1159529);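 further: HEK 293T cells carrying an RXR-alpha UAS beta-lactamase reporter; series mostly up to about 77 µM; nearly all actives have a fitted effect of over 50% in size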
Method in brief: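 Counter screen: CellTiter-Glo luminescence. Cells: RXR-alpha-UAS-bla HEK 293T. Medium: 2% charcoal-stripped FBS. Treatment: 16 h, 37 C. Reagent incubation: 30 min, RT.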

[10] = qHTS assay to identify small molecule antagonists of the retinoid acid receptor (RAR) signaling pathway - cell viability counter screen (AID 1159551); further: nearly all actives have a fitted effect of over 35% in size
Method in brief: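 Cytotoxicity counter screen in C3RL4 cells: 6 h compound exposure with 1 uM retinol (final), viability from cellular ATP by luminescence.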

[11] = qHTS assay to identify small molecule antagonists of the retinoic acid receptor (RAR) signaling pathway (AID 1159552; further: nearly all actives have a fitted effect of over 50% in size)
Method in brief: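 Antagonism of retinol-induced RARE reporter activity was measured in C3RL4 cells. Exposure to compounds and 1 uM final retinol lasted 6 hr at 37 C, with luminescence as endpoint.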

[12] = qHTS assay to identify small molecule antagonists of the estrogen related receptor (ERR) signaling pathway from Tox21 library - cell viability counter screen (AID 1224834); further: nearly all actives have a fitted effect of over 30% in size; further: potency means the concentration at half of the fitted maximal effect
Method in brief: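 Cytotoxicity of test substances is gauged in the same ERR cells used for the antagonist screen, after 17.5 h of compound treatment at 37 C, by CellTiter-Fluor fluorescence measured after 30 min.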

[13] = biological target: Nuclear receptor ROR-gamma (Homo sapiens) (UniProt P51449); test: qHTS assay to identify small molecule antagonists of the retinoid-related orphan receptor gamma (ROR-gamma) signaling pathway (AID 1159521)
Method in brief: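 Inducible-expression reporter assay: doxycycline (1 uM final) switched on RORγ in CHO cells bearing a ROR response element-luciferase construct, with test compounds present from 2 h beforehand. Decreased luminescence after 16 h defined antagonist activity.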

[14] = qHTS assay to identify small molecule agonists of the retinoic acid receptor (RAR) signaling pathway (AID 1159553)
Method in brief: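 Agonist activity was scored in C3RL4 cells bearing a retinoic acid response element luciferase construct. Cells were treated with compounds for 6 hr at 37 C, and luciferase signal was measured as luminescence.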

[15] = qHTS assay to identify small molecule antagonists of the estrogen related receptor (ERR) signaling pathway - cell viability counter screen (AID 1224818);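 further: series mostly up to about 46 µM; viability measured after 17.5 h of compound exposure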
Method in brief: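 Cells carrying the ERR pathway reporter were seeded and incubated for 6 hours before compound addition. After a 17.5-hour exposure at 37 C, live-cell protease activity was measured by CellTiter-Fluor fluorescence following 30 minutes of incubation.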

[16] = qHTS assay to identify small molecule antagonists of the estrogen related receptor signaling pathway with the pleiotropic PPARgamma coactivator (PGC) cell viability counter screen (AID 1224822;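 further: series mostly up to about 46 µM; viability read after 17.5 h compound exposure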)
Method in brief: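 Seed PGC/ERR cells (2,000/well); incubate 6 h at 37 C/5% CO2; pin-transfer compounds in DMSO; incubate 17.5 h at 37 C; add CellTiter-Fluor; after 30 min read fluorescence.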

[17] = qHTS assay to identify small molecule antagonists of the estrogen related receptor (ERR) signaling pathway (AID 1224819)
Method in brief: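 Compounds dissolved in DMSO were pin-transferred onto ERR cells that had been plated 6 h earlier, and cells were then incubated 18 h at 37 C; signal was luciferase luminescence via One-Glo.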

[18] = qHTS assay to identify small molecule agonists of the estrogen related receptor (ERR) signaling pathway (AID 1224820)
Method in brief: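 Cells: ERR line from NTP, 2,000/well. Pre-incubation 6 h, 37 C/5% CO2. Compound (DMSO) pin transfer, 18 h 37 C. One-Glo, 30 min RT, luminescence.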

[19] = system: estrogen-related receptor alpha (ERRalpha) with PGC-1alpha coactivator, human; test: qHTS assay to identify small molecule antagonists of the estrogen related receptor signaling pathway with the pleiotropic PPARgamma coactivator (PGC) (AID 1224821; calls by dose curve)
Method in brief: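 Luminescent read-out (One-Glo, 30 min at room temperature) following 18 h treatment of PGC/ERR cells at 37 C with compounds delivered in DMSO. Cells had settled 6 h at 37 C/5% CO2 before dosing.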

[20] = qHTS assay to identify small molecule agonists of the estrogen related receptor signaling pathway with the pleiotropic PPARgamma coactivator (PGC) (AID 1224823)
Method in brief: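 Steps: plate PGC/ERR cells at 2,000 cells/well; incubate 6 h, 37 C/5% CO2; pin-transfer compounds (DMSO); incubate 18 h, 37 C; add One-Glo; 30 min RT; read luminescence.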

Structure (SMILES)	outcome [1]	outcome [2]	outcome [3]	Potency [4]	outcome [5]	outcome [6]	Potency [7]	Potency [8]	Potency [9]	outcome [10]	Potency [11]	Potency [12]	Potency [13]	Potency [14]	outcome [15]	outcome [16]	Potency [17]	outcome [18]	outcome [19]	outcome [20]
CCCCCCCC(=O)OCC(O)CO (configuration not stated)	inactive	inactive	inactive	inactive	inactive	inactive	inactive	inactive	inactive	inactive	inactive	inactive								
CCCCNC(=O)NS(=O)(=O)c1ccc(N)cc1	inactive	inactive	inactive	inactive	inactive		inactive	inactive	inactive	inactive	inactive	inactive	inactive							
CCCCC/C(C=O)=C\c1ccccc1	inactive	inactive	inactive	inactive	inactive	inactive	inactive	inactive	inactive	inactive	inactive	inactive		inactive						
CCCCOCCOCCSC#N	inactive	inactive	inactive	inactive	inactive	inactive	inactive	inactive	inactive	inactive	inactive	inactive		inactive						
CC1(C)O[C@@H]2[C@@H](CO[C@@]3(COS(N)(=O)=O)OC(C)(C)O[C@@H]23)O1	inactive	inactive	inactive	inactive	inactive	inactive	inactive	17.4 µM (active) and inactive	inactive	inactive	inactive	inactive								
O=[N+]([O-])c1ccc(O)cc1	inactive	inactive	inactive	inactive	inactive	inactive	inactive	inactive	inactive	inactive	inactive	50.4 µM (active) and 30.6 µM (active) and 54.5 µM (active)								
Cc1c(N(C)C)c(=O)n(-c2ccccc2)n1C	inactive	inactive	inactive	inactive	inactive	inactive	inactive	inactive	inactive	inactive		inactive								
CO[C@H]1C=CO[C@@]2(C)Oc3c(C)c(O)c4c(O)c(c(/C=N/N5CCN(C)CC5)c(O)c4c3C2=O)NC(=O)/C(C)=C\C=C[C@H](C)[C@H](O)[C@@H](C)[C@@H](O)[C@@H](C)[C@H](OC(C)=O)[C@@H]1C	inactive	inactive	inactive	inactive	inactive		inactive	inactive	inactive	inactive	inactive	27.4 µM (active) and 31 µM (active) and 23.7 µM (active)	inactive							
NC(=O)OCC(COC(N)=O)c1ccccc1	inactive	inactive	inactive	inactive	inactive		inactive	inactive	inactive	inactive	inactive	inactive	inactive		inactive	inactive				
O=C(O)Cc1cccc2ccccc12	inactive	inactive	inactive	inactive	inactive		inactive	inactive	inactive	inactive		inactive	inactive		inactive	inactive				
COc1ccc(O)cc1	inactive	inactive	inactive	inactive	inactive	inactive	inactive	inactive	inactive	inactive		inactive								
C[C@]12C=CC(=O)C=C1CC[C@@H]1[C@@H]2C(=O)C[C@@]2(C)[C@H]1CC[C@]2(O)C(=O)CO	inactive	inactive	inactive	inactive	inactive		inactive	inactive	inactive	inactive	inactive	inactive	inactive							
c1ccc2[nH]c(-c3cscn3)nc2c1	inactive	inactive	inactive	inactive	inactive		inactive	1.1 µM (active) and inactive	inactive	inactive	inactive	inactive	inactive							
Cc1cccc(Nc2cc(Cl)nc(SCC(=O)O)n2)c1C	inactive	inactive	inactive	inactive	inactive	inactive	inactive		inactive	inactive	inactive	inactive		inactive						
COCC(C)N (configuration not stated)	inactive	inactive	inactive	inactive	inactive		inactive	inactive	inactive	inactive	inactive	inactive	inactive							
CC1=NN(c2ccccc2)C(=O)C1	inactive	inactive	inactive	inactive	inactive	inactive	inactive	inactive	inactive	inactive	inactive	inactive								
CC(O)COc1ccccc1 (configuration not stated)	inactive	inactive	inactive	inactive	inactive	inactive	inactive	inactive	inactive	inactive	inactive	inactive								
N[C@@H](Cc1c[nH]c2ccccc12)C(=O)O	inactive	inactive	inactive	inactive	inactive	inactive	inactive	inactive	inactive	inactive	inactive	inactive			inactive	inactive				
COC(=O)c1ccc(O)cc1	inactive	inactive	inactive	inactive	inactive	inactive	inactive	inactive and 6.16 µM (active)	inactive	inactive	inactive	inactive								
CC(=O)c1ccc(S(=O)(=O)NC(=O)NC2CCCCC2)cc1	inactive	inactive	inactive	inactive	inactive	inactive	inactive	inactive	inactive	inactive	inactive	inactive		inactive	inactive	inactive				
C=CC(=O)NC(C)(C)CS(=O)(=O)O	inactive	inactive	inactive	inactive	inactive		inactive	inactive	inactive	inactive	inactive	inactive	inactive							
COc1cc(O)c(C(=O)c2ccccc2)cc1S(=O)(=O)O	inactive	inactive	inactive	inactive	inactive	inactive	inactive	inactive	inactive	inactive	inactive	inactive								
NC(=O)N/N=C/c1ccc([N+](=O)[O-])o1	inactive	inactive	inactive	inactive and 49 µM (active)	inactive		inactive	inactive and 13.8 µM (active)	inactive	inactive		inactive and 27.3 µM (active)	inactive			inactive	inactive	inactive	inactive	inactive
O=c1cc[nH]c(=O)[nH]1	inactive	inactive	inactive	inactive	inactive		inactive	inactive	inactive	inactive	inactive	inactive	inactive							
CCOC(=O)C(C)(C)Oc1ccc(Cl)cc1																			inactive	
CCN(CC)CCOC(=O)c1ccc(N)cc1																			inactive	
